Records with an inconclusive call do not appear. Calls of active or inactive are those of the source. Calls follow the shape of the dose curve; as a rule, active = well fitted inhibition curve with a large enough effect; inconclusive = small, poorly fitted or top-dose-only effect, or effect the other way; inactive = flat fitted curve, though single readings scatter.
experiment: Secondary Assay for General miRNAs Modulators and/or Inhibitors/Activators of miR-21: miR-30 Firefly Luciferase Assay; conditions: HeLa miR-30 FLuc reporter, luminescence, 48 h; series mostly up to 38.3 µM
Text: MLSCN Grant: 1 R21 NS059478-01 Assay Provider: Qihong Huang, The Wistar Institute NCGC Assay Overview: MicroRNAs (miRNAs) are endogenously encoded small (~20-25 nucleotides), nonprotein-coding RNAs that are involved in post-transcriptional repression of target messenger RNAs (mRNAs) (Le and Hannon, 2004). Estimated to be involved in the regulation of 30% of all protein-coding mRNAs (Filipowicz et al., 2008), miRNAs play a significant role in many biological processes including cellular differentiation and tissue development (Ghildiyal and Zamore, 2009). […] Compounds active in the miR-21 FLuc assay were clustered using Leadscope and active chemical series were prioritized based on chemical properties, potential for medicinal chemistry optimization, and SAR. Within each chemical series, representative compounds were re-acquired to test for activity in a secondary assay based on the quality of their CRC, efficacy, and potency. The secondary assay to determine if compounds active in the miR-21 FLuc assay were potentially specific for miR-21 and were not general modulators of the miRNA pathway was another cell-based FLuc reporter gene assay, this time targeting miR-30. Compounds found active in both the miR-21 FLuc and miR-30 FLuc assays are not considered miR-21 specific compounds, and may be general miRNA modulators.
NCGC Assay Protocol Summary: Reagents: HeLa cells stably expressing firefly luciferase (FLuc) under the control of a CMV promoter (upstream) and a miR-30 binding sequence directly downstream of the gene. These cells also stably express miR-30. Control compounds used were compound C3 (provided by collaborator), N6-phenyladenosine (MP Biomedicals, 0215379625), and DMSO. Assay Summary: 6uL of HeLa miR-30-FLuc cells in assay buffer (DMEM, Invitrogen #21063-029; 10% FBS, HyClone #SH30071.03) were dispensed at 1000cells/well (1.7 x 10^5 cells/mL) into Greiner solid-white TC-treated 1536-well plates using a Multidrop Combi (Thermo Fisher Scientific). Plates were incubated for one hour at 37 degree Celsius, 95% humidity, 5% CO2. These assay plates were then treated with 23nL of compound or DMSO using a Kalypsys pin tool, which allows for delivery of a 24-point titration of each compound to the assay plate, with a final compound concentration ranging from approximately 40uM to 5pM. Assay plates were then incubated for 48 hours. After incubation, plates were allowed to come to RT for one hour prior to delivery of 3uL of 3X luciferase detection reagent. After a 15 minute incubation to allow for cell lysis, luciferase activity was measured using a ViewLux CCD imager (PerkinElmer), with an average exposure time of 2-12 seconds. Keywords: NIH Roadmap, MLPCN, MLSMR, qHTS, miR-21, miR-30, microRNA, firefly luciferase, FLuc.

| Structure (SMILES) | Potency |
| --- | --- |
| Cc1c(-c2nc(-c3ccc(C(F)(F)F)cc3)no2)n(C)oc1=O | 0.503 µM (active) |
| COc1ccc(C(=O)Nc2nnc(C(C)C)s2)cc1OC | 7.98 µM (active) |
| Nc1c(-c2nc(-c3ccncc3)no2)nnn1CC(=O)Nc1ccccc1 | inactive |
| CC(=O)Nc1nc2c(C)cc(NC(=O)C3CCCCC3)cc2s1 | 1.26 µM (active) |
| NC(=O)c1ccccc1NC(=O)c1ccc(-c2ccc(Br)cc2)o1 | 1.13 µM (active) |
| Nc1c(C(=O)Nc2ccccc2Br)sc2nc(-c3cccs3)ccc12 | inactive |
| Cc1ccc(-n2nnc(-c3nc(-c4cccs4)no3)c2N)cc1C | 2.52 µM (active) |
| CC(C)C(=O)Nc1nc2c(s1)CC(C(C)(C)C)CC2 (stereo not given) | 0.895 µM (active) |
| O=C(CSc1nnc(-c2ccccn2)o1)Nc1cccc(Cl)c1 | 1.13 µM (active) |
| O=C(COc1ccccc1F)Nc1ccc(-c2nc3ccccc3s2)cc1 | 3.18 µM (active) |
| COc1cc(-c2nc3cnccn3c2Nc2ccc(C(C)C)cc2)ccc1O | 2.25 µM (active) |
| c1ccc(CSc2nnc3ccc(-c4cccs4)nn23)nc1 | 11.3 µM (active) |
| COc1ccc(NC(=O)CSc2nnc(-c3cccs3)o2)cc1 | 3.56 µM (active) |
| CCC(=O)n1nc(-c2cccnc2)nc1NCc1ccc(F)cc1 | inactive |
| COc1cccc(NC(=O)CSc2nnc(-c3cccs3)o2)c1 | 5.65 µM (active) |
| Cc1cc(C)c2c(N)c(C(=O)Nc3ccccc3F)sc2n1 | 1.79 µM (active) |
| Nc1c(-c2nc(-c3ccccc3Cl)no2)nnn1-c1ccccc1F | 0.4 µM (active) |
| Cc1ccc(-c2nc(NCc3ccco3)n(S(C)(=O)=O)n2)cc1 | 11.3 µM (active) |
| COc1ccc(-n2nnc(-c3nc(-c4cccs4)no3)c2N)cc1OC | inactive |
| CCc1nonc1NC(=O)c1oc2cc(C)c(C)cc2c1C | 3.18 µM (active) |

| Structure (SMILES) | Potency |
| --- | --- |
| CCS(=O)(=O)n1nc(-c2ccccc2)nc1NCc1ccco1 | inactive |
| Cc1ccc(NC(=O)Cn2nnc(-c3nc(-c4ccc(Cl)cc4)no3)c2N)cc1C | inactive |
| Cc1cccc(-n2nnc(-c3nc(-c4cccs4)no3)c2N)c1 | 0.798 µM (active) |
| CCc1nonc1NC(=O)c1oc2ccccc2c1C | 12.6 µM (active) |
| N#Cc1cc2cc3c(cc2nc1SCC(=O)N1CCOCC1)OCO3 | 0.798 µM (active) |
| Cc1ccc(-c2nsc(SCC(=O)Nc3ccc4c(c3)OCO4)n2)cc1 | 11.3 µM (active) |
| Nc1c(-c2nc(-c3cccs3)no2)nnn1-c1cccc(F)c1 | 0.283 µM (active) |
| Cc1cccc(OCc2nnc(SCC(=O)Nc3ccc(N4CCOCC4)cc3)o2)c1 | inactive |
| COc1ccc(CNc2n[nH]c(-c3ccco3)n2)cc1OC | inactive |
| O=C(CSc1nnc(-c2ccncc2)o1)Nc1nncs1 | inactive |
| Cc1nnc(SCc2nc(N)nc(Nc3ccccc3)n2)s1 | 22.5 µM (active) |
| CCc1nonc1NC(=O)c1oc2ccc(C)cc2c1C | 4.49 µM (active) |
| Cc1cc(C)cc(NC(=O)CSc2nnc(-c3ccccc3C)o2)c1 | 11.3 µM (active) |
| CS(=O)(=O)n1nc(-c2ccc(Cl)cc2)nc1SCc1ccccc1 | 10 µM (active) |
| CC(C)(C)c1ccc(NC(=O)CSc2nnc(-c3n[nH]c4ccccc34)o2)cc1 | 11.3 µM (active) |
| CN(C)c1ccc(CNc2nc(-c3ccco3)nn2S(C)(=O)=O)cc1 | 2.83 µM (active) |
| Cc1ccc(Nc2ncnc(N)n2)cc1C | 10 µM (active) |
| O=C(CSc1nnc(-c2ccc(C(F)(F)F)cn2)o1)Nc1cccc(Cl)c1 | 2.83 µM (active) |
| Cn1c(=O)[nH]c2cc(-c3noc(-c4ccc(F)cc4)n3)ccc21 | 2.52 µM (active) |
| Cc1ccc(CNc2nc3nc(C)c(Cl)c(C)n3n2)cc1 | 6.34 µM (active) |

— PubChem BioAssay AID2507 (National Center for Advancing Translational Sciences (NCATS), 2010)
